High-throughput results from PubChem.
Gal4-VP16 FLuc = inhibits Gal4-VP16 luciferase reporter, ROR gamma counter-screen | 310,000 tested, 3.5% active | Drosophila S2 Gal4-VP16 UAS-luciferase, luminescence, 20 h | Potency, µM (doses to about 53.6 µM), most hits filed as inhibitors;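 also: Gal4-VP16 expression switched on by copper sulfate through the metallothionein promoter; nearly all actives have a fitted effect of over 50% in size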
Sfp inh = Sfp phosphopantetheinyl transferase inhibition. 310,000 tested, 3.5% active. Potency, µM, hits mostly inhibitors. AID 1490. Biochemical Sfp PPTase activity, qHTS;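 also: the enzyme is Sfp with the accession as filed and its product quenches rhodamine fluorescence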
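Fluorescence-quenching assay with 15 nM Sfp, 5 uM rhodamine-CoA and 12.5 uM BHQ-2-labelled ybbR peptide in pH 7.6 Hepes/MgCl2 buffer. Enzyme was pre-incubated with compound for 15 min at room temperature. Rate was taken from the 30-min fluorescence change (525/598 nm).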
Epigenetic derep = epigenetic control regulation, reporter derepression; murine LDR cells, GFP reporter derepression, 30 h; Potency, µM (top dose mostly 53.9 µM), hits mostly activators; 280,000 tested, 0.2% active; AID 1865; also: nearly all actives have a fitted effect of over 60% in size
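GFP-positive cell count by laser-scanning cytometry (objects 20–120 um) after 30 h, 37 C compound exposure of murine LDR cells; reporter is CMV-GFP integrated at a silenced locus, inducible by HDAC or DNMT inhibitors.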
RORgamma inh = inhibitors of mouse ROR gamma transcriptional activity; P51450; Drosophila S2 Gal4-RORgamma UAS-luciferase reporter, 20 h; Potency, µM (titrated, usually from 53.6 µM), hits mostly inhibitors; 310,000 tested, 5.4% active; AID 2551; also: nearly all actives have a fitted effect of over 60% in size
Target sequence (P51450 whole entry, looked up, the tested form may be a part): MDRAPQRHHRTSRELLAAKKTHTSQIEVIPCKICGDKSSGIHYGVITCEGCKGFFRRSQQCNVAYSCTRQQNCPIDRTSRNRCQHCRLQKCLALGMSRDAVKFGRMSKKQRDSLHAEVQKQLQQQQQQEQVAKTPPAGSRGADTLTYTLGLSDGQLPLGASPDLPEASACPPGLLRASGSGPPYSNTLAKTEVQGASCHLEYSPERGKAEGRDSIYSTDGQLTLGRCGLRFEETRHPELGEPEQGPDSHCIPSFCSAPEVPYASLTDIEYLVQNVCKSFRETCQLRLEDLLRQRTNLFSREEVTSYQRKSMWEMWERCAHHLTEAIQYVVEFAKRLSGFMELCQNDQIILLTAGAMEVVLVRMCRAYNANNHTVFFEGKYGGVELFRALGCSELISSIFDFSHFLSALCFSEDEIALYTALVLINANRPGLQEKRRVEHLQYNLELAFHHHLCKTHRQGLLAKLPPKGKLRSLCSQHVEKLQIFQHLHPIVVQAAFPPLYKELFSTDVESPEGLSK
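Compounds are pin-transferred onto Drosophila Schneider cells expressing a copper-inducible Gal4–ROR gamma transactivation domain fusion. After 1 hr, copper sulfate is added to 700 uM final; luciferase is read 20 hr later.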
PINK1 expr mod = modulators of PINK1 expression | PINK1 immunofluorescence, high-content cytometry, 24 h | Potency, µM (titrated, usually from 76.6 µM), usual class: activators | 410,000 tested, 0.2% active | AID 624263; active = well fitted activation curve with a large enough effect; inconclusive = small, poorly fitted or top-dose-only effect; cell line not stated here; also: nearly all actives have a fitted effect of over 65% in size
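Decision-based qHTS: stable cells, 24 h exposure to five compound concentrations, CCCP as control. Fixed cells stained for PINK1 plus nuclear, mitochondrial and cell markers, cytometer read.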
ClpP mod = qHTS Assay for Activators of ClpP; 340,000 tested, 1.9% active; AID 651965, 2013; purified B. subtilis ClpP, FRET peptide cleavage, 20 min; Potency, µM (highest dose often 57.5 µM); active = well fitted falling curve with a large enough effect; inconclusive = small, poorly fitted or top-dose-only effect; inactive = no such curve, though single readings can be large or run the other way; also: the source files actives as falling curves though it sought activators and does not explain the sign; nearly all actives have a fitted effect of over 65% in size
Target sequence (P80244 whole entry, looked up): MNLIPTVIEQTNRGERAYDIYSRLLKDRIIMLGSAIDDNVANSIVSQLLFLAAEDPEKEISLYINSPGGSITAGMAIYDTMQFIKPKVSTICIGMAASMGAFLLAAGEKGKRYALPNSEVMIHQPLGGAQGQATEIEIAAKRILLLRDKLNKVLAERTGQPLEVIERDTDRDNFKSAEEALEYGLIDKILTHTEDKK
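ClpP 10 microg/mL final, pH 8 Tris/KCl buffer with BSA, glycerol, Tween-20; compound pinned in; FRET-FV substrate; RT 20 min; Ex320/Em430; ΔFRET vs ADEP 5.8 microM, DMSO, no enzyme.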
Hits are given with their value; 0 = inactive; ? = inconclusive; - = not tested or not shown; [ ] = remark or other dose. In the library only some 8.1% were active in any assay of this set; here they are far more common. Unless noted, calls follow the shape of the dose curve; as a rule, active = well fitted curve in the direction sought with a large enough effect; inconclusive = small, poorly fitted or top-dose-only effect, or another doubt; inactive = no such curve, though single readings can be large; an effect the other way counts as inactive or inconclusive.

SMILES	Gal4-VP16 FLuc	Sfp inh	Epigenetic derep	RORgamma inh	PINK1 expr mod	ClpP mod
Cc1ccc(-n2ncc3c(NC4CCCCC4)ncnc32)cc1Cl	-	-	0	-	0	0
O=[N+]([O-])c1ccc(/C=N/n2c(C3CCCCC3)n[nH]c2=S)cc1	?	0	0	1.41µM	0	0
CCc1cccc(C)c1NC(=O)c1cn2c3c(ccc(Cl)c3c1=O)OC(C)C2 (stereo unspecified)	-	-	0	-	0	0
Cc1ccccc1OCC(=O)N1CCC2(CC1)CC(=O)c1ccccc1O2	-	-	-	-	0	28µM
CCOC(=O)C(=O)N=Nc1c(O)[nH]c2ccccc12	0	0	0	0	0	22µM
Cc1cccc(N=C2NN=C(c3c(C)[nH]c4ccccc34)CS2)c1	?	40µM	0	0	?	18µM
CCCc1nc(NC2CCCCC2)c(C#N)c2c1COC(C)(C)C2	0	0	0	0[10 µM]	0	35.5µM
COc1ccc(-c2ccc(C(=O)N3CCc4c(cnc(C)c4CNS(=O)(=O)N(C)C)C3)o2)cc1	-	-	-	-	0	-
CCOc1cc(C(=O)Nc2cc(C)ccn2)cc(OCC)c1OCC	?	0	0	16µM	0	0
CC(C)C(=O)NCC1CCC2(CCN(Cc3ccc(-c4ccccc4Cl)o3)CC2)O1 (stereo unspecified)	-	-	-	-	0	-
Nc1n[nH]c(=S)n1/N=C1/C(=O)Nc2ccccc21	0	11.2µM	0	0	0	0
COc1cc(CNc2ccc(N3CCN(C(C)=O)CC3)cc2)ccc1OCc1ccc(F)cc1	0	0	0	?	0	-
O=C(NC1=NCCS1)c1ccc(OCC2CCCO2)cc1 (stereo unspecified)	?	0	0	?	0	0
Nc1cc(Cl)nc(N/N=C/c2c(O)ccc3ccccc23)n1	11µM	0	0	0.63µM	0	0
COc1ccc(OC)c(NC(=S)N(CCc2c(C)[nH]c3ccc(C)cc23)Cc2cccs2)c1	0	0	0	10µM	0	0
COc1cccc(C(=O)N2N=C(c3cccc(OC)c3)CC2(O)C(F)(F)F)c1 (stereo unspecified)	0	0	0	11.2µM	0	0
COCCn1c(C)cc(C(=O)COC(=O)c2ccc([N+](=O)[O-])o2)c1C	0	0	0	13µM	0	0
Cc1cc(C(=O)N/N=C/c2ccc[nH]2)no1	11.2µM	0	0	10µM	0	0
COCc1cc(C)nc2sc(C(=O)Nc3nccs3)c(N)c12	0	0	0	?	0	0
COc1ccc(-c2cc(-c3ccccc3)nc(SCC(=O)Nc3nccs3)c2C#N)cc1	0	0	?	0	?	28µM
O=C(Cn1cnc2ccccc2c1=O)c1ccc2ccccc2c1	0	0	0	?	?	32µM
COc1ccc(CNC(=O)c2cnc3sc4cc(OC)ccc4n3c2=O)cc1	-	-	0	-	0	0
CCc1nn(CC(=O)NCc2ccccc2)c(=O)c2cccn12	-	-	0	-	0	0
COc1ccccc1N1CCN(C(=O)c2cnn(-c3ccc(C)c(C)c3)c2C2CCN(C(=O)OC(C)(C)C)CC2)CC1	-	-	0	-	0	0
COc1ccc(C(=O)NC(=S)N2CCN(c3ccccc3OC)CC2)cc1OC	5.01µM	?	-	2.82µM	0	0
SMILES	Gal4-VP16 FLuc	Sfp inh	Epigenetic derep	RORgamma inh	PINK1 expr mod	ClpP mod
CC(=O)C1=C(C)OC(N)=C(C#N)C1c1ccncc1 (stereo unspecified)	18µM	?	0	?	0	0
ClCc1nnc(-c2cc3c(s2)CCCC3)o1	?	0	0	6.3µM	0	0
O=C1/C(=C\c2ccc(O)c(O)c2)C(c2ccccc2)=NN1c1ccccc1	0[10 µM]	50µM	0[10.1 µM]	0	0	-
COc1cccc(/C=N/NC(N)=S)c1OCc1ccccc1Cl	4µM	0	0	3.2µM	0	-
Cc1ccc2nc(C)cc(Nc3ccc([N+](=O)[O-])cc3)c2c1	5µM	0	0	7.1µM	0	-
Fc1ccc(CCNC(=S)Nc2ccc(F)cc2)cc1	0.89µM	0	0	1µM	0	0
COc1cccc(NC(=S)N(CCc2c(C)[nH]c3ccc(C)cc23)Cc2cccs2)c1	?	0	0	0	0	0
COc1ccc(OCc2n[nH]c(=S)n2-c2ccc(C)cc2)cc1	?	0	0	2.2µM	0	0
COc1ccc(C(=O)NC(=S)Nc2ccc(N3CCN(C(C)=O)CC3)cc2)cc1[N+](=O)[O-]	18µM	0	0	?	0	0
COc1cccc(C(=O)N2N=C(c3ccccn3)CC2(O)C(F)(F)F)c1 (stereo unspecified)	5.01µM	0	0	2µM	0	0
CNC(=O)c1c(NC(=O)c2nc3ccccc3s2)sc2c1CCC2	8.9µM	18µM	0	7.1µM	-	-
CC(C)[C@@H](CC(=O)N[C@@H]1CCNC[C@H]1C(=O)N[C@H](CC(=O)N[C@@H](CCC(=O)O)CC(=O)O)Cc1ccccc1)NC(=O)C[C@H](CO)NC(=O)[C@@H]1CCCC[C@H]1N	0	0	0	0	-	-
Cc1ccc(NC(=O)CCSc2nnc(C)s2)cc1	0	0	0	0	0	0
COc1ccc2[nH]c(=O)c(CN(CCO)S(=O)(=O)c3ccc(C)cc3)cc2c1	0	0	0	0	0	0
Cc1ccc(-c2cc(-c3ccccc3C)[nH]n2)c(O)c1	1.41µM	0	0	0.794µM	0	0
CCCc1cc(NC(=O)CCl)n(-c2ccccc2)n1	20µM	0	0	?	0	-
O=C(COc1ccccc1)Nc1nc(-c2ccncc2)cs1	0	50µM	-	0	0	0
CC(NC(=O)c1ccco1)c1nnc2n1CCN(Cc1cccc(Cl)c1)CC2 (stereo unspecified)	-	-	-	-	0	-
CCCCCCC#CC1C=CC(OC(=O)OCC)C(COC(=O)OCC)O1 (stereo unspecified)	0[10 µM]	0	?	?	-	-
CCCC(=O)Nc1c(-c2ccc(OC)cc2)c(=O)c2ccccc2n1C	0	0	0	0	0	16µM
Nc1nc(=S)c2ncn(C3OC(CO)C(O)C3O)c2[nH]1 (stereo unspecified)	0	6.3µM	0	0	0	0
COc1ccc2c(c1O)Cc1ccccc1C2=O	0	45µM	0	0	0	0
COc1ccc(-c2noc(CNC(=O)c3ccccc3Br)n2)cc1	-	-	0	-	0	0
COc1ccc(N2CCN(C(=O)CCn3nc(C)c(S(=O)(=O)N4CCCC4)c3C)CC2)cc1	-	-	0	-	0	0
CCn1c(CSc2nc3ccccc3s2)nnc1SCC(=O)c1ccc(O)c(O)c1	0	0	0	14µM	0	0
COc1ccc(N2C(=O)/C(=C/c3cccs3)NC2=S)cc1	?	10µM	0	10µM	0	0
